Hits are enriched below; roughly 2.7% of the tested compounds scored in any of these assays.
PP1 inh: PP1-alpha phosphatase inhibitors, primary screen, counter-screen for PP5 inhibitor project, biochemical, fluorescence, OMFP substrate, single point. Serine/threonine-protein phosphatase PP1-alpha catalytic subunit (Homo sapiens), P62136. purified PP1alpha. inhibition, % at 6.7 µM. 320,000 compounds, 0.9% hits. AID 2235, 2010;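 active = inhibition above the mean inhibition of all tested compounds plus 3 SD, computed separately for each screening campaign, cut at about 15% in these data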
TMEM16A act: TMEM16A chloride channel activators or potentiators, primary screen, cell-based, HTS; B-score at 10 µM; 340,000 compounds, 0.3% hits; Anoctamin-1 (Mus musculus), Q8BHY3; HEK293 TMEM16A/YFP-H148Q/I152L, iodide quench fluorescence; stronger effect = lower value;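 active = fluorescence-ratio B-score plate-corrected deviation score at least 3 library SD below zero, with starting fluorescence score within 5 deviations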;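 also: channel opened by trigger with iodide after compound preincubation; score built on the fluorescence ratio of max minus min over baseline; more negative score means more quench and so TMEM16A activation or potentiation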
Target sequence (Q8BHY3 whole entry, looked up): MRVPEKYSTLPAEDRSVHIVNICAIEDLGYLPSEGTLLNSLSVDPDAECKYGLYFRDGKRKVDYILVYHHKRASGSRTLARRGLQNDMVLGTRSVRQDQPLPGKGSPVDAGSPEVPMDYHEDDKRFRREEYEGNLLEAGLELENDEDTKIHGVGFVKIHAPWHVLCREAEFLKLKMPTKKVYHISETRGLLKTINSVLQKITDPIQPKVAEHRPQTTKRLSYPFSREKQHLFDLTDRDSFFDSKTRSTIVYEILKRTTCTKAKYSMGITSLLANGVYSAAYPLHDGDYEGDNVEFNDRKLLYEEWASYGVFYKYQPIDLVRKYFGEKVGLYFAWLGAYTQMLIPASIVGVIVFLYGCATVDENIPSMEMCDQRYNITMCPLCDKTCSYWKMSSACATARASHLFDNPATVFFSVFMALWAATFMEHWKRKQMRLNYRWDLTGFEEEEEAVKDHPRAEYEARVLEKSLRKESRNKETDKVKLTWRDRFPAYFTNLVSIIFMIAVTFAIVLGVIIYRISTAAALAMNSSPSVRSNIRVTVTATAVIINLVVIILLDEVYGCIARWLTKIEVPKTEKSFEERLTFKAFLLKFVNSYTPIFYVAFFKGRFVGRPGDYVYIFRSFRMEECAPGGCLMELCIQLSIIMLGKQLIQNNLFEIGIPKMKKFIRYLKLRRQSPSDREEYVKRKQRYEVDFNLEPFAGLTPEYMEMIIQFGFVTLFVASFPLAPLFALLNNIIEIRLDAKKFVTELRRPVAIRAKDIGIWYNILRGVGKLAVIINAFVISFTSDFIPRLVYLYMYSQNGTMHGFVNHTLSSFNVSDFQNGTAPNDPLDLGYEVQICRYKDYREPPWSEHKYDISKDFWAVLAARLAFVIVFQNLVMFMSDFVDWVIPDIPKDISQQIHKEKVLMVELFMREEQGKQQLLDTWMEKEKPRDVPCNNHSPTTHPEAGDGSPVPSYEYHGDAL
FID counter: compounds displacing fluorescent DNA intercalator, primary screen, artefact control for HCV NS3 helicase inhibitor project, biochemical, FID fluorescence; DNA fluorescent intercalator displacement; inhibition, % at 7.9 µM; 290,000 compounds, 0.17% hits; AID 1845, 2009; in the data active = inhibition above about 37%;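 also: 0% = vehicle and 100% = reference compound; higher means more ethidium bromide displaced from hairpin DNA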
PP5 primary: PP5 phosphatase inhibitors, primary screen, biochemical, fluorescence; Serine/threonine-protein phosphatase 5 (Homo sapiens), P53041; purified PP5c, OMFP substrate fluorescence; inhibition, % at 6.7 µM; 320,000 compounds, 0.18% hits; AID 1987, 2009;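 active = inhibition above the campaign's mean inhibition across all tested compounds plus 3 SD, cut at about 9.5% in these data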;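 also: 0% = DMSO only and 100% = 100 µM cantharidin control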
PREPL inh: PREPL enzyme inhibitors, primary screen, biochemical, fluorescence polarization | Prolyl endopeptidase-like (Homo sapiens), Q4J6C6 | recombinant PREPL, fluorescence polarization activity-based probe | inhibition, % at 5.96 µM | 320,000 compounds, 0.68% hits;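 also: 0% = enzyme with DMSO and 100% = wells lacking enzyme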
ANO1 block: TMEM16A chloride channel inhibitors, primary screen, cell-based, HTS; Anoctamin-1 (Mus musculus), Q8BHY3; HEK293 TMEM16A/YFP iodide influx fluorescence, ionomycin; normalized B-score (activity score, 25-100; higher = stronger inhibition) at 10 µM; 310,000 compounds, 1.2% hits; AID 588511, 2011;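 active = ratio plate-corrected score three or more library SD toward inhibition, starting fluorescence score within five deviations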;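 also: score derived from kinetic fluorescence span divided by baseline fluorescence per well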
PREPL confirm: human PREPL enzyme inhibitors, confirmation, biochemical, fluorescence polarization; inhibition, % at 5.96 µM; recombinant PREPL, fluorescence polarization activity probe; AID 2803, 2010; 2,000 compounds, 67% hits; shares compounds with PREPL inh;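 also: 0% = protein with DMSO and 100% = wells lacking protein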
An asterisk follows results filed as active; i = inactive; . = no result given. Rule as the data show it, unless noted: active = inhibition above about 43%; inactive = the rest.

SMILES	PP1 inh	TMEM16A act	FID counter	PP5 primary	PREPL inh	ANO1 block	PREPL confirm
Cc1nc2ccccc2c(=O)n1/N=C/c1ccccc1O	-3	i	1	0	7	i	.
COc1cc(OC)c(OC)cc1/C=C/C(=O)OCC(=O)Nc1c(C)n(C)n(-c2ccccc2)c1=O	.	i	.	.	.	.	.
CC1(C)C(=O)Nc2ccccc2N1C(=O)COC(=O)Cc1ccc(Cl)c(Cl)c1	.	i	.	.	47*	.	38
CCc1ccccc1NC(=O)C1CCN(C(=O)c2ccc([N+](=O)[O-])cc2)CC1	2	i	-2	0	9	i	.
Cc1ccc(-n2cccc2C(=O)NS(=O)(=O)c2ccc(C)cc2)cc1	2	i	-26	-2	2	i	.
C[C@H]1CN([C@@H](C)CO)C(=O)c2cc(NC(=O)Nc3cccc4ccccc34)ccc2O[C@@H]1CN(C)Cc1ccc(-c2ccccc2)cc1	.	i	.	.	48*	.	45*
Cc1nc2ccccc2c(=O)n1/N=C/c1ccc(O)c(O)c1O	9	i	-2	0	45*	i	38
COc1cc(OC)c(OC)cc1/C=C1\CC(C)C/C(=C\c2cc(OC)c(OC)cc2OC)C1=O (stereo not drawn)	1	i	-11	1	19	i	.
CCC(CO)Oc1cc(NCc2cccc(Cl)c2)c2ncn(C(C)C)c2c1 (stereo not drawn)	.	i	.	.	57*	.	38
COc1ccc(C(=O)Nc2ccc(-c3ccc(C)o3)cc2)cc1S(=O)(=O)N1CCOCC1	-2	i	-1	3	63*	i	37
COc1ccc(OCc2nnc(SCC(=O)Nc3ccccc3C#N)o2)cc1	2	i	-10	0	-4	i	.
O=C(NCc1ccncc1)C(=O)N/N=C/c1cccnc1	-2	i	4	0	9	i	.
Nc1cc(C(F)(F)F)ccc1Nc1ccccc1	-2	i	1	5	31	i	.
O=[N+]([O-])c1ccccc1S(=O)(=O)N1CCN(C2CCN(Cc3ccccc3)CC2)CC1	2	i	12	4	5	i	.
CC(C)[C@H](NC(=O)c1ccc([N+](=O)[O-])cc1Cl)C(=O)N1CCN(C/C=C/c2ccccc2)CC1	.	i	.	.	47*	.	39
Cc1ccccc1-c1nnc(NC(=O)c2ccc(N3C(=O)CCC3=O)cc2)s1	-2	i	-15	4	7	i	.
O=C(CN1C(=O)CCSc2ccc(S(=O)(=O)N3CCCC3)cc21)NCc1ccccc1Cl	-3	i	-35	-1	4	i	.
COc1cc(/C=N\Nc2nc3ccccc3[nH]2)cc(OC)c1OC	2	i	5	1	43*	i	22
COc1ccc2c(c1)CCC/C2=N\NC(=O)c1ccoc1C	8	i	-1	3	8	i	.
O=C(O)CCC(=O)NCCn1c(-c2ccccc2)csc1=Nc1ccccc1	-8	i	-36	-7	0	i	.
C[N+](C)(C)c1ccc(/C=N/Nc2nc(Cl)c(C#N)c(Cl)c2Cl)cc1	2	i	13	2	56*	i	20
CC(=O)Oc1ccc2c(c1)Oc1cc(OC(C)=O)ccc1C21OC(=O)c2ccccc21	-111	i	-35	-54	95*	i	112*
C[C@@H](CN1CCC[C@H]1CN1C(N)=NC[C@@H]1Cc1ccccc1)N1C[C@@H](Cc2ccccc2)N(CCc2ccc(Cl)c(Cl)c2)C1=N	.	i	.	.	46*	.	38
Cn1c(=O)c(C(=O)NNC(=O)c2ccccc2Cl)c(O)c2ccccc21	8	i	-17	-4	1	i	.
CC(=O)n1cc([C@@H]2C=C(C(=O)N3CCN(C)CC3)O[C@H](OCc3ccc(CO)cc3)C2)c2ccccc21	1	i	.	1	46*	i	52*
SMILES	PP1 inh	TMEM16A act	FID counter	PP5 primary	PREPL inh	ANO1 block	PREPL confirm
COc1ccc(Nc2nc(-c3sc(N)nc3C)cs2)cc1	-3	i	12	3	50*	i	26
C#CCOCCOCCOCCNc1nc(N2CCN(C(=O)[C@H](CCCCN)n3cc([C@@H](N)CO)nn3)CC2)nc(N2CCN(C(=O)[C@H](Cc3cc4ccccc4[nH]3)n3cc([C@@H](N)Cc4ccc(O)cc4)nn3)CC2)n1	7	.	55*	3	55*	i	50*
CCN1C(=O)CC(c2ccccc2)N(C2CCCC2)c2nc(Nc3ccc(C(=O)NC4CCN(C)CC4)cc3OC)ncc21 (stereo not drawn)	.	i	.	.	48*	.	50*
Nc1ccc(N(c2ccccc2)c2ccc(N)cc2)cc1	17*	i	2	1	48*	i	26
Cc1sc2ncn(CC(=O)OC(C)C(=O)NC(C)(C)C)c(=O)c2c1C (stereo not drawn)	-4	.	-22	2	1	i	.
Cc1ccc(-c2nc(CNC(=O)c3cc(C)on3)cs2)cc1	11	i	-18	3	-11	i	.
COc1ccc(CC(=O)N2CCN(S(=O)(=O)c3cc(Cl)ccc3Cl)CC2)cc1	-1	i	.	2	79*	.	18
Cc1ccccc1-n1c(=O)[nH]c(=O)c2c(N)c(C(=O)c3ccc(Cl)cc3)sc21	5	i	-2	-1	15	i	.
CC1(C)N=C(N)N=C(N)N1c1ccc(Oc2ccc(Cl)cc2)c(Cl)c1	0	i	5	-1	55*	i	52*
Cc1ccc(C(=O)N2CC(C)SC2=Nc2cccc(S(=O)(=O)N(C)C)c2)cc1 (stereo not drawn)	-1	i	-12	2	-3	i	.
NNc1ncnc2sc3c(c12)CCC3	3	i	-11	-1	44*	i	22
O=C(C1=C[C@H](c2ccccc2)C[C@H](OCc2ccc(CO)cc2)O1)N1CCCCCCC1	.	.	-34	.	.	.	.
Brc1ccc(C=Nc2ccc(Nc3ccccc3)cc2)s1	5	i	6	0	99*	i	13
CC[n+]1ccc(C)c2cc(P(=O)(c3ccccc3)c3ccccc3)ccc21	1	i	0	0	57*	i	41
CCC(CO)Oc1cc(NCc2ccc(F)cc2)c2ncn(C(C)C)c2c1 (stereo not drawn)	.	i	.	.	50*	.	14
Cc1nc2ncnn2c(C)c1C/C=C/c1ccccc1	-1	i	-7	1	1	i	.
COc1ccc(/C=C/c2cc[n+](C(=O)Cc3ccccc3)cc2)cc1	-2	i	11	-1	45*	i	28
CN1CCN(C(=O)c2ccc(CNS(=O)(=O)c3ccc(F)c(Cl)c3)cc2)CC1	.	i	0	.	.	i	.
CCOC(=O)c1cc(-c2csc(-c3ccc(C(F)(F)F)cc3)n2)on1	-1	i	-1	0	2	i	.
COc1ccc(/C=N\NC(=O)c2cc(O)c(O)c(O)c2)cc1CN1CCN(c2ccc(F)cc2)CC1	4	i	6	4	54*	i	20

Compound activity deposited in PubChem BioAssay by several laboratories.
